HCV inhibitor: inhibitors of hepatitis C virus infection. hit rate 3.4% among 340,000. Huh7.5.1 HCVcc-Cre infection, luciferase reporter, 44 h. Potency, µM (top dose mostly 41.8 µM), for the others: at the top dose activity change, negative = inhibition, usual class: inhibitors; note: potency is the fitted concentration of half-maximal effect; % is set by controls: 0 for no effect and ±100 for the full control effect
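Whole-lifecycle infectious HCVcc-Cre system; cells 1,000/well, compound then virus (~0.5 moi) added 4 h after plating, 44 h culture. Luciferase read 15 sec following 15 min substrate incubation, room temp.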
Pf growth 48h: P. falciparum growth inhibition at 48 hours (one generation); hit rate 5.9% among 310,000; AID 504832; Potency, µM (titrated, usually from 28.7 µM), for inactives: at the top dose activity change, negative = inhibition, most hits filed as inhibitors; P. falciparum luciferase growth in erythrocytes, 48 h; note: potency is the fitted concentration of half-maximal effect; % is set by controls: 0 for no effect and ±100 for the full control effect
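Erythrocytes infected with P. falciparum carrying an integrated firefly luciferase reporter (2% hematocrit, 0.1% parasitemia final) were exposed to compounds in RPMI 1640 with 0.5% Albumax at 37 C, 5% CO2. Growth inhibition was scored as reduced luminescence.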
Pf growth 96h: inhibits malaria parasite growth, 96 h. P. falciparum luciferase reporter growth, 96 h. Potency, µM (doses to about 28.7 µM), for inactives: top-dose activity change, negative = inhibition, most hits filed as inhibitors. hit rate 6.9% among 320,000; note: potency is the fitted concentration of half-maximal effect; % is set by controls: 0 for no effect and ±100 for the full control effect
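Erythrocytes infected with luciferase-expressing P. falciparum were dispensed at 2% hematocrit and 0.05% parasitemia (final), then incubated with compounds 96 hours at 37 C in 5% CO2. Luminescence after detection reagent addition reported growth.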
CHX counter: counter-screen hit for Shiga toxin inhibitors, cycloheximide; hit rate 12% among 300,000; max response, %; cell reporter, cycloheximide protein synthesis inhibition counterscreen; in the data active = max response mostly above about 13%, no sharp cut-off; inactive = mostly below about 14%; note: read at 38.3 µM for the half of the compounds with a filed dose; 0% is about no effect
HCMV antiviral: human cytomegalovirus inhibition; HFF cells, HCMV-luciferase reporter, 72 h; active compounds read low; activity change, negative = inhibition, % at 57.5 µM; hit rate 4.5% among 410,000; AID 1259415; in the data active = activity change below about -60%; inconclusive = no clear call, values can overlap the other calls; inactive = above about -39%; note: % is set by controls: 0 for no effect and ±100 for the full control effect
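After 16 h attachment at 37C, HFF cells received test compound and HCMV-luciferase (1 PFU/cell); reporter luminescence read 72 h later, data normalized against buffer-only and known inhibitor Salinomycin.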
Shiga inhibitor: Shiga toxin inhibition. Vero cells, Shiga toxin protein synthesis inhibition reporter. inhibition, % at 38.7 µM. hit rate 9.2% among 290,000; in the data active = inhibition mostly above about 28%, no sharp cut-off; inactive = mostly below about 43%; note: 0% is about no effect
Numbers without * were called inactive; [ ] = remark or other dose. Sampled rows, rich in hits. Any-hit rate of the full collection: about 21%. Unless noted, calls come from the whole dose curve; as a rule, active = well fitted inhibition curve with a large enough effect; inconclusive = small, poorly fitted or top-dose-only effect, or another doubt; inactive = no such curve, though single readings can be large or run the other way.

Results for CC(=O)Nc1ccc(OCC(O)CN2CCN(c3cccc(Cl)c3)CC2)cc1 (stereo unspecified) ?
HCV inhibitor: -14%; Pf growth 48h: inconclusive; Pf growth 96h: 10µM*; CHX counter: 9; HCMV antiviral: -31; Shiga inhibitor: -5

How did CC(=O)Nc1ccc(NC(=O)C/C(C)=N/NC(=O)c2cccc3ccccc23)cc1 do in these assays?
HCV inhibitor: 2%; Pf growth 48h: 8%; Pf growth 96h: -23%; CHX counter: -3; HCMV antiviral: 13; Shiga inhibitor: -2

Results for Cc1oc(-c2ccc(Cl)cc2)nc1CN1CCC(C(=O)NCCCN2CCCC(C)C2)CC1 (stereo unspecified) ?
HCV inhibitor: 1.8µM*; Pf growth 48h: 2.1µM*; Pf growth 96h: 7%; CHX counter: -2; HCMV antiviral: -101*; Shiga inhibitor: -5

Results for COCc1c(C(=O)N2CCN(c3ncccn3)CC2)oc2ccccc12 ?
HCV inhibitor: -17%; Pf growth 48h: -25%; Pf growth 96h: inconclusive; HCMV antiviral: -9

How did Cc1ccc(CCNC(=O)c2ccc3c(c2)N(Cc2ccccc2F)C(=O)c2ccccc2S3=O)cc1 (stereo unspecified) do in these assays?
HCMV antiviral: -11

Results for CCOC(=O)N1CCC2(CC1)C(C#N)=C(N)OC1=C2C(=O)CC(C)C1 (stereo unspecified) ?
HCV inhibitor: 3%; Pf growth 48h: -11%; Pf growth 96h: 6.6µM*; CHX counter: 1; HCMV antiviral: 3; Shiga inhibitor: -16

Results for O=C(/C=C\c1ccccc1)Nc1ccc(NC(=O)c2ccco2)cc1 ?
HCV inhibitor: inconclusive; Pf growth 48h: inconclusive; Pf growth 96h: 15%; CHX counter: 4; HCMV antiviral: -101*; Shiga inhibitor: 5

Results for O=C(Nc1ccc(F)cc1)c1cn(-c2ccccc2)nc1-c1ccncc1 ?
HCV inhibitor: inconclusive; Pf growth 48h: inconclusive; Pf growth 96h: 15%; CHX counter: 1; HCMV antiviral: -26; Shiga inhibitor: 8

What do the screens show for `COc1ccc(OC)c(N(CC(=O)NC2CCCCCC2)S(=O)(=O)c2ccc(C)cc2)c1`?
HCV inhibitor: 6%; Pf growth 48h: inconclusive; Pf growth 96h: -28%; CHX counter: -2; HCMV antiviral: -3; Shiga inhibitor: -25

Results for COc1ccc(NC(=O)c2sc3nc(C)cc(C)c3c2N)c(OC)c1 ?
HCV inhibitor: -9%; HCMV antiviral: inconclusive

Results for O=C(O)/C=C/c1nc(-c2ccccc2)n2ccccc12 ?
HCV inhibitor: -22%; Pf growth 48h: 112%; Pf growth 96h: 42%; CHX counter: 71*; HCMV antiviral: 12; Shiga inhibitor: 79*

What do the screens show for `N#C/C(=C\c1ccc([N+](=O)[O-])cc1)C(=O)NCCCn1ccnc1`?
HCV inhibitor: -19%; Pf growth 48h: -7%; Pf growth 96h: 2%; CHX counter: 4; HCMV antiviral: 0; Shiga inhibitor: -3

What do the screens show for `COc1ccc(N=Cc2c(O)n(-c3cccc(C)n3)c(=O)c3ccccc23)cc1`?
HCV inhibitor: -20%; Pf growth 48h: -24%; Pf growth 96h: -18%; CHX counter: -5; HCMV antiviral: -39; Shiga inhibitor: -13

How did O=C(c1ccccc1)c1ccc(OCC(O)CNCc2cccc(Cl)c2)cc1 (stereo unspecified) do in these assays?
HCV inhibitor: 28%; Pf growth 48h: -27%; Pf growth 96h: -27%; CHX counter: 1; HCMV antiviral: -1; Shiga inhibitor: 2

What do the screens show for `CCCCn1c(/C=N/Nc2nc3ccccc3[nH]2)nc2ccccc21`?
HCV inhibitor: inconclusive; Pf growth 48h: 1.9µM*; Pf growth 96h: inconclusive; CHX counter: 2; HCMV antiviral: -37; Shiga inhibitor: 11

What do the screens show for `COc1ccc(C2CC(=O)OC3=C2C(=O)CC(C)(C)C3)c(OC)c1` (stereo unspecified)?
HCV inhibitor: 2%; Pf growth 48h: 10µM*; Pf growth 96h: inconclusive; CHX counter: -4; HCMV antiviral: -16; Shiga inhibitor: -9

Results for COc1ccc(NC(C)=O)cc1CNC(=O)COc1c(C)c(C)cc(C)c1C ?
HCV inhibitor: -2%; Pf growth 48h: inconclusive; Pf growth 96h: -23%; CHX counter: -2; HCMV antiviral: -5; Shiga inhibitor: -11

How did O=C(CSc1nnc(Cc2ccccc2)n1C1CCCCC1)N1CCOCC1 do in these assays?
HCV inhibitor: 7%; Pf growth 48h: 32%; Pf growth 96h: inconclusive; CHX counter: 16*; HCMV antiviral: 77; Shiga inhibitor: -25

What do the screens show for `NC(=O)c1nn2c(C(F)(F)F)cc(-c3ccc(Br)cc3)nc2c1Cl`?
HCMV antiviral: 31

How did NC(=O)CSc1nc2ccccc2n1-c1ccccc1 do in these assays?
HCV inhibitor: -17%; Pf growth 48h: -16%; Pf growth 96h: 9.3µM*; CHX counter: -5; HCMV antiviral: 4; Shiga inhibitor: -7

Results for CCn1c2ccccc2c2cc(/C=N/n3cnnc3)ccc21 ?
HCV inhibitor: 7.9µM*; Pf growth 96h: -16%; CHX counter: -2; HCMV antiviral: -24; Shiga inhibitor: -17

What do the screens show for `Cc1ccc(C2CC(c3ccccc3Cl)n3nc(N)nc3N2)cc1` (stereo unspecified)?
HCV inhibitor: 10%; Pf growth 96h: 18%; CHX counter: 4; HCMV antiviral: -8; Shiga inhibitor: 7

What do the screens show for `CCn1nnnc1SCC(=O)Nc1nc2ccc(OC)cc2s1`?
HCV inhibitor: inconclusive; Pf growth 48h: 35%; Pf growth 96h: inactive; CHX counter: 25*; HCMV antiviral: 54; Shiga inhibitor: active

Results for CCOC(=O)C1=C(CN2CCN(c3cccc(OC)c3)CC2)NC(=O)NC1c1ccc(OC)cc1 (stereo unspecified) ?
HCMV antiviral: 6

What do the screens show for `COc1ccc(S(=O)(=O)N2CCCCC2)cc1NC(=O)CN(C)C1CCCCC1`?
HCV inhibitor: 11µM*; Pf growth 48h: inconclusive; Pf growth 96h: inconclusive; CHX counter: 1; HCMV antiviral: -38; Shiga inhibitor: -11

Results for COc1cccc2c(Cl)c(CCCl)c(C)nc12 ?
HCV inhibitor: -20%; Pf growth 48h: -20%; Pf growth 96h: -14%; CHX counter: -1; HCMV antiviral: -69*; Shiga inhibitor: 25

How did O=c1c(N2CCN(c3cccc(Cl)c3)CC2)csc2ccccc12 do in these assays?
HCMV antiviral: 2

Results for Fc1ccc2c(c1)c1n[nH]c(=S)nc1n2CCc1ccccc1 ?
HCV inhibitor: 7%; Pf growth 48h: inconclusive; Pf growth 96h: 21%; CHX counter: -2; HCMV antiviral: inconclusive; Shiga inhibitor: -3

Source: PubChem
